Screening data as filed in PubChem.
Giardia FBPA inh: qHTS Assay for Inhibitors of Fructose-1,6-bisphosphate Aldolase from Giardia Lamblia | A8B2U2 | purified Giardia FBPA | Potency, µM (doses to about 59.6 µM), without a hit: top-dose activity, negative = inhibition, hits mostly inhibitors | 290,000 compounds, 0.71% hits; further: nearly all actives have a fitted effect of over 55% in size
Target sequence (A8B2U2 whole entry, looked up): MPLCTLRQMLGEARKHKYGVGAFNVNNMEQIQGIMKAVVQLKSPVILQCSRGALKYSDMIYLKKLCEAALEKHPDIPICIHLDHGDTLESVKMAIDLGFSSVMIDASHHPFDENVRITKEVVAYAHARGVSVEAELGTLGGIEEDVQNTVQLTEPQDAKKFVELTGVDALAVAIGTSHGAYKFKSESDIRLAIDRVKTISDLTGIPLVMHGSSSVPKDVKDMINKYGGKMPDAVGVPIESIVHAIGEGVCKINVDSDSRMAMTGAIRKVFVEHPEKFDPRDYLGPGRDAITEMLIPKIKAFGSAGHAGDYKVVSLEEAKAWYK
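Giardia FBPA (40 nM reagent) was preincubated 10 min at RT with compound (up to 57.5 uM final), then substrate plus GAPDH/TPI/NAD/arsenate coupling system with diaphorase/resazurin was added; resorufin fluorescence (525/598 nm) was read after 20 min.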
AmpC no deterg: qHTS Inhibitors of AmpC Beta-Lactamase (assay without detergent); P00811; AmpC nitrocefin hydrolysis, absorbance 480 nm, 0.0001% Triton; Potency, µM (top dose mostly 57.1 µM), inactives show at the highest dose activity change, negative = inhibition, hits mostly inhibitors; 330,000 compounds, 0.52% hits; AID 485341, 2010;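 further: plate controls were no compound for no effect and no enzyme for full effect; nearly all actives have a fitted effect of over 20% in size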
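AmpC (5.3 nM in the dispensed reagent) in 20 mM phosphate pH 7.0 with 0.01% (detergent screen) or 0.0001% Triton X-100 was preincubated with compounds for 15 min at room temperature. Nitrocefin was then added from an 800 uM solution, and hydrolysis was followed at 480 nm.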
AMA1-RON2 inh: qHTS for Inhibitors of AMA1-RON; Towards Development of Antimalarial Drug Lead: Primary Screen; Plasmodium falciparum AMA1 (3D7) - RON2 peptide interaction; AlphaScreen AMA1-biotinylated RON2 peptide binding; Potency, µM (doses to about 58.2 µM), without a hit: top-dose activity change, negative = inhibition, usual class: inhibitors; 360,000 compounds, 0.2% hits; AID 720542, 2013;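 further: 0% = vehicle wells and -100% = peptide control; nearly all actives have a fitted effect of over 45% in size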
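AMA1 (3D7) with his tag at 25 nM final met compounds first, then biotinylated RON2 peptide at 25 nM; detection used donor plus acceptor beads, 10 µg/mL apiece, read by AlphaScreen after 30 min at room temperature.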
AmpC detergent: qHTS Inhibitors of AmpC Beta-Lactamase (assay with detergent); P00811; AmpC hydrolysis of nitrocefin, absorbance 480 nm, 0.01% Triton; Potency, µM (series often up to 114 µM), for the others: at the top dose activity change, negative = inhibition, hits mostly inhibitors; 370,000 compounds, 0.041% hits;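 further: 0% = no-compound wells and -100% = no-enzyme wells; nearly all actives have a fitted effect of over 25% in size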
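20 mM phosphate pH 7.0 + 0.01% (detergent screen) or 0.0001% Triton X-100; 5.3 nM AmpC reagent; cpd preinc 15 min RT; nitrocefin (800 uM stock) to start; A480 q20 s × 4 min; Activity was normalised to no-enzyme and no-compound control wells.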
Numbers without * were called inactive; u = inconclusive; x = no result shown; [ ] = another dose, or the depositor's remark. Shown are actives, neighbours in structure and some others; about 1.1% of the full set was active somewhere. The call rests on the fitted dose curve; in most records, active means well fitted curve in the direction sought with a large enough effect; inconclusive means small, poorly fitted or top-dose-only effect, or another doubt; inactive means no such curve, though single readings can be large; an effect the other way counts as inactive or inconclusive. Unless noted, on the % scale 0 is the no-effect control and ±100 the full control effect; potency means the concentration at half of the fitted maximal effect.

SMILES	Giardia FBPA inh	AmpC no deterg	AMA1-RON2 inh	AmpC detergent
Oc1cc2c(cc1CN1CCN(c3ccc(F)cc3)CC1)OCO2	-6%	-18%	32µM*	u
O=C1C(NS(=O)(=O)c2cccs2)=C(N2CCN(c3cccc(C(F)(F)F)c3)CC2)C(=O)c2ccccc21	u	-58%	10µM*	-11%
CC1=C/C(=N\OS(=O)(=O)c2ccccc2)C(C(C)C)=CC1=O	11µM*	-33%	u	-6%
COc1ccc(NS(=O)(=O)c2ccc(-c3n[nH]c(=S)n3Cc3ccccc3)cc2)cc1	17%	7.9µM*	93%	3%
CC(C)CO/N=C1/C[C@@H](O)[C@@H](O)[C@@H]2[C@@H]3C(=O)N(c4cccc(Oc5ccccc5)c4)C(=O)[C@H]3CC[C@@H]12	-1%[12.9 µM]	x	x	x
COc1ccc(-c2nc3sc(CCNC(=O)c4cc(OC)c(OC)c(OC)c4)c(C)n3n2)cc1	x	x	x	6%
CC(C)(C)c1ccc(C(=O)NCCC(=O)Nc2ccc3c(c2)OCCO3)cc1	x	-9%	-10%	0%
COc1cc(/C=N/NC(=O)C(Cc2c[nH]c3ccccc23)NC(=O)OCc2ccccc2)cc([N+](=O)[O-])c1O (centres undefined)	-10%	10µM*	1%	-6%
[O-][n+]1c2c(c3c4non(O)c4ccc31)CCCC2	-11%	10µM*	-1%	-5%
CCOC(=O)C1CCN(c2nc(N)c3c(N)nc(SCC(=O)O)cc3c2C#N)CC1	7.1µM*	-29%	29%	-1%
O=C(c1ccc2nc(N3CCCCC3)sc2c1)N1CCN(Cc2ccc3c(c2)OCO3)CC1	-1%	32µM*	u	u
NC(=O)C(=CNc1nc(-c2ccc(Cl)c(Cl)c2)cs1)C(N)=O	18µM*	14µM*	x	-7%
CN1CCN(C(=S)c2ccc(-c3cccc(Cl)c3Cl)o2)CC1	-3%	162%	14µM*	u
Cc1ccc(NS(=O)(=O)c2c(C)nc3sc(C)c(C)n3c2=O)cc1F	x	x	x	0%
Cc1ccc(C)c(CS(=O)(=O)c2cn(CC(=O)N(C(C)C)C(C)C)c3ccccc23)c1	x	x	x	0%
COc1cccc(C(=O)Nc2ccc(-c3nc4ccccc4o3)c(O)c2)c1	-3%	4µM*	33%	-1%
O=C(N/N=C/C=C\c1ccco1)c1ccccn1	u	-19%	u	3%
Cn1c2cc(B(O)O)sc2c2cnn(Cc3c(F)cccc3F)c(=O)c21	x	5.6µM*	x	2.5µM*
CCc1ccc(OCc2nc(-c3ccc(OC)c(OC)c3)no2)c(Br)c1	x	x	x	15%
Cn1c(=O)c2c(SCc3cccnc3)nc(CC(C)(C)C)nc2n(C)c1=O	5%	-1%	7%	u
Cc1cccc(NC(=O)c2cnc3sccn3c2=O)c1	-5%	-22%	0%	4%
CC(=O)NC(CCS(C)(=O)=O)C(=O)Nc1ccccc1Cl (centres undefined)	1%	-4%	0%	1%
S=c1[nH]c(-c2ccccc2)cn1/N=C/c1cccc2ccccc12	-1%	2.5µM*	47%	-1%
Cc1ccc(C(=O)n2nc(C)c(S(=O)(=O)N3CCOCC3)c2C)cc1	x	x	x	17%
CN(C)CCCN1c2ccccc2Sc2ccc(C(F)(F)F)cc21	-6%	78%	-22%	-13%
SMILES	Giardia FBPA inh	AmpC no deterg	AMA1-RON2 inh	AmpC detergent
CCCCNC(=O)C1(C)CCN1Cc1cc(C)ccc1C (centres undefined)	x	x	12%	x
CN(C)S(=O)(=O)c1cccc(NC(=S)N/N=C/c2ccc(O)c(O)c2O)c1	16µM*	u	-4%	-1%
Cc1cccc(N2C(=O)/C(=C/c3ccc(N4CCN(C)CC4)o3)C(=O)NC2=S)c1C	-22%	3%	0%	u
COc1ccc(N(CC(=O)Nc2ccc3c(c2)OCO3)S(=O)(=O)c2ccccc2)cc1	-8%	-24%	-10%	4%
CCC(=O)N/N=C/c1ccc(-c2ccc([N+](=O)[O-])cc2)o1	-2%	-11%	11%	-6%
Cc1ccc(OCCN2CCN(C)CC2)c([N+](=O)[O-])c1	-20%	-15%	25µM*	u
CC(=O)c1cccc(-c2ccnc3c2CC(C(=O)Nc2cccc(OC(F)(F)F)c2)O3)c1 (centres undefined)	x	x	-9%	x
CC1CN(C(=S)Nc2cccc(Cl)c2Cl)CC(C)O1 (centres undefined)	-26%	1%	-7%	-7%
COC(=O)CS(=O)(=O)c1ccc2c(c1)CC(=O)N2	-1%	0.14µM*	8%	2%
CC(C(=O)NCc1ccccc1)n1ccc2cc(S(=O)(=O)N3CCCC3)ccc21 (centres undefined)	x	x	x	-8%
Cc1cc(O)c(C(=O)/C=C/c2ccc(C(C)C)cc2)c(=O)o1	14%	13µM*	78%	-5%
CCOC(=O)c1cc(C#N)c(=S)[nH]c1C	-10%	-9%	88%	-2%
CC(=O)c1ccc(OCC(O)CN2CCN(CC(O)COc3ccc(C(C)=O)cc3)CC2)cc1 (centres undefined)	8%	-10%	2%	0%
O=C1CC(C(=O)Nc2ccccc2)C2(CCCC2)O1 (centres undefined)	5%	-8%	-11%	u
Nc1ccc(N2CCCCC2)c2nonc12	2µM*	-41%	2%	-5%
CC(=O)NC(CCS(C)(=O)=O)C(=O)Nc1cccc2ccccc12 (centres undefined)	-20%	4.5µM*	-3%	u
O=C(O)/C=C/C(=O)Nc1ccc(C2(c3ccc(NC(=O)/C=C/C(=O)O)cc3)c3ccccc3-c3ccccc32)cc1	2%	13µM*	-18%	-9%
CC1CC(C)CN(C(=O)C(C)N(C)CC(=O)Nc2ccc(F)cc2)C1 (centres undefined)	x	23%	11%	-2%
CCCCn1c(N)c(N(CC(C)C)C(=O)CN2C(=O)NC3(CC(C)CC(C)(C)C3)C2=O)c(=O)[nH]c1=O (centres undefined)	x	35µM*	-10%	-10%
CCCn1nc(NC(=O)C2CCCO2)c2cc3cc(C)ccc3nc21 (centres undefined)	-6%	44%	1.1µM*	5%
N#CCC(=O)Nc1ccc(C(=O)NCCC(c2ccccc2)c2ccccc2)cc1	-1%	7.9µM*	5%	-3%
COc1ccc(S(=O)(=O)N2CCCC2CNC(=O)C(=O)NCc2ccccc2)cc1 (centres undefined)	x	32µM*	9%	u
CCCC(=O)OCCNc1cc(Sc2nc3ccccc3[nH]2)c2nonc2c1[N+](=O)[O-]	u	13µM*	-25%	u
NNC(=O)c1[nH]c2ccccc2c1-c1ccccc1	-2%	6.3µM*	77%	-10%
CC1=NN(c2ccccc2)C(=O)/C1=C/C=C/c1ccc(N(C)C)cc1	-28%	-20%[11.4 µM]	1.4µM*	u
CCn1c2ccccc2c2cc(NC(=O)COC(=O)c3ccc(NC(=O)CC#N)cc3)ccc21	x	32µM*	-21%	0%
CCCCCCCCCCCCCCOc1ccc(C(=O)O)o1	11%	x	x	x
